Laboratory results as given in PubChem BioAssay (Tox21).
Inconclusive results are not listed. Activity calls are given as the source filed them. Unless noted, the call rests on the fitted dose curve; in most records, active means well fitted curve in the direction sought with a large enough effect in the repeat runs; inconclusive means weak or mixed curves; inactive means no such curve, though single readings can be large; an effect the other way counts as inactive or inconclusive.

Experiments:
[1] = A CellTox Green Cytotoxicity Assay to monitor cytotoxicity in HepG2 cells - 0 hour (AID 1224882); further: nearly all actives have a fitted effect of over 35% in size
Method in brief: (§1)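 Measurements at 0, 8, 16, 24, 32 and 40 h of treatment captured CellTox Green fluorescence in HepG2 cells that had been co-plated with reagent and preincubated 5 h at 37 C/5% CO2.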

[2] = A CellTox Green Cytotoxicity Assay to monitor cytotoxicity in HEK293 cells - 8 hour (AID 1224884); further: nearly all actives have a fitted effect of over 35% in size
Method in brief: (§2)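 Tox21 screen in HEK293: membrane-impermeant cyanine dye fluoresces on binding dead-cell DNA; compound pinned 5 h post-seeding, plates held at 37 C, signal read repeatedly through 40 h.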

[3] = qHTS RealTime-Glo MT Cell Viability Assay in HEK293 cells - 8 hour (AID 1224887); further: nearly all actives have a fitted effect of over 50% in size; further: potency means the concentration at half of the fitted maximal effect
Method in brief: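 HEK293 + NanoLuc + prosubstrate, 600 cells/well; 5 h, 37 C/5% CO2; compound 23 nL in DMSO by pintool; 37 C; luminescence read at 0, 8, 16, 24, 32 and 40 h time points.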

[4] = A CellTox Green Cytotoxicity Assay to monitor cytotoxicity in HEK293 cells - 16 hour (AID 1224888); further: nearly all actives have a fitted effect of over 35% in size
Method in brief: as §2

[5] = qHTS assay to identify small molecule antagonists of the estrogen receptor alpha (ER-alpha) signaling pathway using the BG1 cell line in the presence of 0.1 nM 17-beta-estradiol - cell viability counter screen (AID 1259241); further: nearly all actives have a fitted effect of over 40% in size; further: potency means the concentration at half of the fitted maximal effect
Method in brief: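 Viability in VM7Luc4E2 cells after 22 hr compound exposure under 0.1 nM 17beta-estradiol stimulation, by CellTiter-Fluor.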

[6] = qHTS assay to identify small molecule antagonists of the androgen receptor (AR) signaling pathway using the MDA cell line in the presence of 0.5 nM R1881 - cell viability counter screen (AID 1259242); further: nearly all actives have a fitted effect of over 45% in size; further: potency means the concentration at half of the fitted maximal effect
Method in brief: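 Concentration-response screen of compounds for toxicity in MDA-kb2 reporter cells: 16 hr at 37C with 0.5 nM R1881, endpoint live-cell protease fluorescence measured in the reporter wells.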

[7] = target: Androgen receptor (Homo sapiens) (UniProt P10275); assay: qHTS assay to identify small molecule antagonists of the androgen receptor (AR) signaling pathway using the MDA cell line in the presence of 0.5 nM R1881 (AID 1259243); further: potency means the concentration at half of the fitted maximal effect; nearly all actives have a fitted effect of over 50% in size
Androgen receptor (Homo sapiens), sequence (P10275 whole entry, looked up): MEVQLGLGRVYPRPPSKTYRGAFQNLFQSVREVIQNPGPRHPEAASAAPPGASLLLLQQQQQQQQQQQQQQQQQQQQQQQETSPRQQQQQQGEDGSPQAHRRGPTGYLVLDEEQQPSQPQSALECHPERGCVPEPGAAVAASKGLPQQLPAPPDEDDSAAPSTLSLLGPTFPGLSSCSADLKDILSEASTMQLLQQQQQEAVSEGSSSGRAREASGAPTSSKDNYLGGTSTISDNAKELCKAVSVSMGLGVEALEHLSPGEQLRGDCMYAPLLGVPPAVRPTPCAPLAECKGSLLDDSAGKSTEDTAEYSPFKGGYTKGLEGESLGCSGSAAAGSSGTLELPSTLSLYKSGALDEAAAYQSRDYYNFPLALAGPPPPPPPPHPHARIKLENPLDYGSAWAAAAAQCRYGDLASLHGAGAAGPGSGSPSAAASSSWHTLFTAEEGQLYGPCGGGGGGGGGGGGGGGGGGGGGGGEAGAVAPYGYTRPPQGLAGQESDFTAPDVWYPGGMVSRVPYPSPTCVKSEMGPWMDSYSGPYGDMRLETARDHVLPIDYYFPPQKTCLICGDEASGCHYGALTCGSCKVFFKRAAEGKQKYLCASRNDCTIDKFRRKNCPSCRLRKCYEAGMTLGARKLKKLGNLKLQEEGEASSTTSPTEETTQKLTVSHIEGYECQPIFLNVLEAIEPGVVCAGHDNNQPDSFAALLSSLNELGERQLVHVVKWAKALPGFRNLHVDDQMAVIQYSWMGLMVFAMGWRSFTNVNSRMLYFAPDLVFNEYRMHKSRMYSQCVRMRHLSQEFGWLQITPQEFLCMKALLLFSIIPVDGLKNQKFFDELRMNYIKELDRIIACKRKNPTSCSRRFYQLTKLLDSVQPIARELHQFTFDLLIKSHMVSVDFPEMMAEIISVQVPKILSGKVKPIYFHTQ
Method in brief: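 With R1881 held at 0.5 nM (final), compound effects on MMTV-luciferase expression in MDA-kb2 cells were scored by luminescence after a 16 hr, 37C incubation.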

[8] = qHTS assay to identify small molecule phospholipidosis (PLD) inducers (AID 1259344; active means well fitted curve in the direction sought with a large enough effect; an effect the other way counts as inactive or inconclusive)
Method in brief: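 Read-out is LipidTOX Red fluorescence (ex 595/em 615) imaged in HepG2 cells after 24 h compound exposure at 37 C, with Hoechst nuclear counterstain (ex 352/em 461) allowing per-cell normalisation.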

[9] = qHTS assay to identify small molecule HDAC inhibitors (AID 1259364);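 further: wild-type HCT-116 cells with endogenous class I/II HDAC activity; top concentration of the series differs between compounds; nearly all actives have a fitted effect of over 45% in size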
Method in brief: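 Screening used wild-type human colon HCT-116 cells incubated overnight, dosed with compounds for 2 hours, and assayed with a homogeneous luminogenic HDAC I/II reagent for 30 minutes at room temperature.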

[10] = qHTS assay to identify small molecule agonists of the sonic hedgehog signaling (Shh) pathway - cell viability counter screen (AID 1259366); further: nearly all actives have a fitted effect of over 50% in size; further: potency means the concentration at half of the fitted maximal effect
Method in brief: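 Stable Gli1-Luc NIH/3T3 clone, 2,000 cells/well. Compound exposure 24hr at 37C. Read-out: CellTiter-Fluor fluorescence.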

[11] = qHTS RealTime-Glo MT Cell Viability Assay in HepG2 cells - 16 hour (AID 1224885); further: nearly all actives have a fitted effect of over 50% in size
Method in brief: (§3)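 Cell number in HepG2 cultures estimated from NanoLuc luminescence generated by metabolic reduction of a prosubstrate by living cells. The homogeneous, nonlytic format allowed repeated reads at 0, 8, 16, 24, 32 and 40 h of compound exposure.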

[12] = qHTS RealTime-Glo MT Cell Viability Assay in HEK293 cells - 24 hour (AID 1224886); further: nearly all actives have a fitted effect of over 50% in size; further: potency means the concentration at half of the fitted maximal effect
Method in brief: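 Homogeneous bioluminescent viability format in HEK293 cells (600 cells/well). Following 5 h at 37 C/5% CO2, 23 nL compound was pintooled; the signal was measured repeatedly during 40 h incubation.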

[13] = qHTS RealTime-Glo MT Cell Viability Assay in HepG2 cells - 0 hour (AID 1224889); further: nearly all actives have a fitted effect of over 50% in size; further: potency means the concentration at half of the fitted maximal effect
Method in brief: as §3

[14] = A CellTox Green Cytotoxicity Assay to monitor cytotoxicity in HepG2 cells - 8 hour (AID 1224890); further: nearly all actives have a fitted effect of over 45% in size
Method in brief: as §1

[15] = qHTS assay to identify small molecule HDAC inhibitors - cell viability counter screen (AID 1259365)
Method in brief: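 Cytotoxicity was gauged in wild-type HCT-116 cells after a brief 2hr treatment with DMSO-dissolved compounds at 37C and 5% CO2, using CellTiter-Glo luminescence developed for 30min at room temperature.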

[16] = qHTS assay to identify small molecule antagonists of the sonic hedgehog signaling (Shh) pathway - cell viability counter screen (AID 1259367); further: nearly all actives have a fitted effect of over 55% in size
Method in brief: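 Fluorescence read-out (CellTiter-Fluor, 1 hr at 37C) taken after 23 hr compound treatment of 3T3 Gli1-Luc cells stimulated with conditioned medium. Cells were seeded at 2,000 per well and pre-incubated 4 hr.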

[17] = A CellTox Green Cytotoxicity Assay to monitor cytotoxicity in HepG2 cells - 32 hour (AID 1224883); further: nearly all actives have a fitted effect of over 50% in size
Method in brief: as §1

[18] = A CellTox Green Cytotoxicity Assay to monitor cytotoxicity in HEK293 cells - 32 hour (AID 1224881); further: nearly all actives have a fitted effect of over 40% in size; further: potency means the concentration at half of the fitted maximal effect
Method in brief: as §2

[19] = target: Estrogen receptor (Homo sapiens) (UniProt P03372); assay: qHTS assay to identify small molecule antagonists of the estrogen receptor alpha (ER-alpha) signaling pathway using the BG1 cell line in the presence of 0.1 nM 17-beta-estradiol (AID 1259244); further: nearly all actives have a fitted effect of over 50% in size; further: potency means the concentration at half of the fitted maximal effect
Estrogen receptor (Homo sapiens), sequence (P03372 whole entry, looked up): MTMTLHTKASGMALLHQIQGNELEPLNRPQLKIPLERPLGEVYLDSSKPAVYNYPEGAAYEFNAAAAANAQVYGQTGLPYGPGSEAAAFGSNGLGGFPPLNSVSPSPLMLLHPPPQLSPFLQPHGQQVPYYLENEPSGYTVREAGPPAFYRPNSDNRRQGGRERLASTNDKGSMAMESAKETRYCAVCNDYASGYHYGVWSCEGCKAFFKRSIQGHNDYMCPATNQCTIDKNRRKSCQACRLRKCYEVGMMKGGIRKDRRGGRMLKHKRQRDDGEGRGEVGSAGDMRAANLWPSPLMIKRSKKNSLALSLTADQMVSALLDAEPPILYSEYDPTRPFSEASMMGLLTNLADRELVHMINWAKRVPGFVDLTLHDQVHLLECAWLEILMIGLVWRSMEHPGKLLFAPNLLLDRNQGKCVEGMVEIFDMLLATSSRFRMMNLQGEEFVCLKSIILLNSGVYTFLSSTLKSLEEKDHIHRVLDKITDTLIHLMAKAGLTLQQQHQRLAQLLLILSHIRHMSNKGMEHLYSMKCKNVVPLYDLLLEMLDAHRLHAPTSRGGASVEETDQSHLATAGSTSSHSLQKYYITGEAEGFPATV
Method in brief: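 Compounds were tested against 0.1 nM (final) 17beta-estradiol in VM7Luc4E2 cells, which express full-length ER-alpha and an ERE-luciferase reporter; luminescence was recorded following 22 h exposure.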

Measured: Potency

COc1cc2ncnc(Nc3ccc(F)c(Cl)c3)c2cc1OCCCN1CCOCC1
inactive: [1] | [2] | [4] | [5] | [6] | [8] | [9]
active: [3] 10.7 µM | [7] 26.6 µM | [10] 15 µM

CSc1ccc(Oc2ccc(S(N)(=O)=O)cc2CN(C)C)cc1C
inactive: [1] | [11] | [13] | [14] | [5] | [6] | [9] | [15] | [16]
active: [12] 49 µM

CC1=C(C=O)C(C)(C)CCC1
not listed: [3] | [4] | [7] | [8] | [12] | [18] | [19]
inactive: all other assays above

OCCSc1ccccc1
not listed: [1] | [4] | [7] | [8] | [11]
inactive: all other assays above

CC(C)(C)CC(C)(C)c1ccc(OCCO)cc1
inactive: [1] | [11] | [14] | [8] | [9] | [15]
active: [18] 54.6 µM | [3] 7.72 µM | [5] 54.2 µM | [6] 48.3 µM | [7] 6.82 µM | [19] 10.8 µM

CC(=O)OCC(=O)[C@@]12OC(C)(C)O[C@@H]1C[C@H]1[C@@H]3C[C@H](F)C4=CC(=O)C=C[C@]4(C)[C@@]3(F)[C@@H](O)C[C@@]12C
active: [18] 26.8 µM | [13] 2.68 µM
not listed: [1] | [7]
inactive: all other assays above

NC(=O)N(O)[C@@H]1C=C[C@H](Oc2cccc(Oc3ccc(F)cc3)c2)C1
active: [12] 15.5 µM
inactive: [1] | [2] | [11] | [4] | [13] | [6] | [9] | [15] | [10] | [16]
